PNC assembly inh = inhibitors of perinucleolar compartment assembly. PC3M PTB-GFP, PNC prevalence imaging, 16 h; stronger effect = lower value. activity change (PNC), negative = inhibition, % at 10 µM. 140,000 compounds, 3.1% hits. AID 2417;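 active = readout at or below -70, meaning at least 70% loss of cells showing the perinucleolar compartment, a nuclear body marking cancer cells; inconclusive = readout between -30 and a set limit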
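PC3M cells stably expressing PTB-GFP, 750–1000 cells/well, treated 16 h at 37 °C with compound (23 nl of library stock), in duplicate. After paraformaldehyde fixation and Hoechst stain, imaged at 20x; PNC prevalence scored by image analysis.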
Tau fluor cs = counter-screen for tau fibril formation inhibitors. tau K18 P301L Alexa594 fluorescence, heparin fibrillization. Potency, µM (top dose mostly 57.7 µM). 280,000 compounds, 0.93% hits. AID 1463; also: nearly all actives have a fitted effect of over 55% in size
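Human K18 P301L tau (15 uM unlabeled plus 0.24 uM Alexa 594-labeled, final) in 100 mM sodium acetate pH 7 was mixed with compound and 20 uM heparin and incubated 6 hr at 37 C.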
NPSR antagonist = blocks cAMP signaling of the human neuropeptide S receptor. CHO-NPSR cells, cAMP TR-FRET, antagonist mode. 220,000 compounds, 1% hits. Q6W5P4. Potency, µM (series often up to 38.3 µM), most hits filed as inhibitors; also: nearly all actives have a fitted effect of over 50% in size
Target sequence (Q6W5P4 whole entry, looked up): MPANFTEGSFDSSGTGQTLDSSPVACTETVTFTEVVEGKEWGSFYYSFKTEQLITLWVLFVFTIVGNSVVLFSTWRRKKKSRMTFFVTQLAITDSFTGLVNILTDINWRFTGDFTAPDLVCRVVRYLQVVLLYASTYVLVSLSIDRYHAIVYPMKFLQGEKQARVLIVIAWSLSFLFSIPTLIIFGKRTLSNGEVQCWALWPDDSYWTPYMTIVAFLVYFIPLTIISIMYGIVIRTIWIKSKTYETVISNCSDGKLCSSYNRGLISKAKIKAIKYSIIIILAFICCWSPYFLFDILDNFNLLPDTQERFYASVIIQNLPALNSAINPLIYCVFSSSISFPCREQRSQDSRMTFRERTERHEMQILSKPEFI
JMJD2E inh = JMJD2E (human) inhibition; B2RXH2; JMJD2E catalytic domain, FDH-coupled NADH fluorescence (FDH is formaldehyde dehydrogenase); Potency, µM (top dose mostly 57.1 µM), actives largely listed as inhibitors; 230,000 compounds, 1.6% hits; active = well fitted inhibition curve with a large enough effect, not every such curve was filed as active; inconclusive = small, poorly fitted or top-dose-only effect, or another doubt; inactive = no such curve, though single readings can be large or run the other way; also: nearly all actives have a fitted effect of over 50% in size
Tau fibril FP = inhibitors of human tau fibril formation; K18 P301L tau heparin fibrillization, Alexa594 FP, 6 h; Potency, µM (highest dose often 57.7 µM), usual class: inhibitors; 280,000 compounds, 0.39% hits; P10636; also: nearly all actives have a fitted effect of over 55% in size
Target sequence (P10636 561-689 P618L limits assumed): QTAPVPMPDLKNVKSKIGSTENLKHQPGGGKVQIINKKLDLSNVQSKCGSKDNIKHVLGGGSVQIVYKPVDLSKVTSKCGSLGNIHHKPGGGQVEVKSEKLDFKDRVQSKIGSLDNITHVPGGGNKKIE
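Human K18 P301L fragment (15 uM unlabeled plus 0.24 uM Alexa 594-labeled) in 100 mM sodium acetate pH 7 with compound, aggregation induced by 20 uM heparin for 6 hr at 37 C. ThT (30 uM) added for 1 hr, then Alexa 594 FP read.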
Tau fibril ThT = tau fibrillization inhibition (ThT binding). P10636. recombinant tau K18 P301L (four-repeat tau fragment), heparin-induced fibrillization, ThT fluorescence. Potency, µM (top dose mostly 57.4 µM), usual class: inhibitors. 270,000 compounds, 2.1% hits. AID 1460; also: nearly all actives have a fitted effect of over 55% in size
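Aggregation was driven by heparin (20 uM final) acting on recombinant tau […] bearing P301L in 100 mM sodium acetate pH 7; fibrils were detected with Thioflavin T.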
Hits are given with their value; – = inactive; ? = inconclusive; · = not tested or not shown; ! = not confirmed by another sample; [ ] = remark or other dose. Compounds with a hit are over-represented: about 5.1% of the library has one in this group of screens. Unless noted, calls follow the shape of the dose curve; as a rule, active = well fitted curve in the direction sought with a large enough effect; inconclusive = small, poorly fitted or top-dose-only effect, or another doubt; inactive = no such curve, though single readings can be large; an effect the other way counts as inactive or inconclusive.

SMILES | PNC assembly inh | Tau fluor cs | NPSR antagonist | JMJD2E inh | Tau fibril FP | Tau fibril ThT
CCOC(=O)c1ccc(NC(=O)Nc2ccc(F)cc2)cc1 | – | ? | – | – | ? | ?
COc1ccc2c(=O)c(OC)c(-c3ccccc3)oc2c1 | · | ? | · | ? | – | ?
CCCCCCC(=O)Nc1nc(C)c(-c2csc(Nc3ccc(Cl)cc3)n2)s1 | ? | 6.3µM[quencher] | ? | – | – | 5µM
Cc1sc(NC(=O)Cc2ccc3c(c2)OCO3)nc1-c1ccc2c(c1)CCN2C(=O)c1cccc(F)c1 | -119.3 | – | – | – | – | –
Cc1ccc2[nH]c3c(c2c1)CN(C(=O)CN1CCN(c2cccc(C)c2C)CC1)CC3 | ? | ? | – | 22µM | – | ?
O=C(O)c1cccc(C(=O)O)n1 | – | – | – | 8.9µM | – | –
C=CCOc1c(Cl)cc(CNc2ccc(N(C)C)cc2)cc1OC | ? | – | 5µM | – | – | –
CC1=CC2=C(OC1N(C)C)c1cccc3cccc(c13)C2=O (stereo unspecified) | – | – | ? | 20µM | ? | 20µM
CC(/C=C1\SC(=S)N(C(C(=O)O)c2ccccc2)C1=O)=C\c1ccccc1 (stereo unspecified) | · | – | –[7.67 µM] | – | – | 32µM
CC(C)CN1C(=O)c2ccc(NC(=O)c3ccco3)cc2C1=O | · | – | – | – | – | –
Oc1ccccc1-c1nc(/C=C/c2ccc(F)cc2)nn1-c1ccccc1 | · | – | · | · | ? | –
COc1ccccc1C(=O)NCCSc1c(C)[nH]c2ccccc12 | · | 16µM[quencher] | · | · | – | ?
CCN(Cc1ccccc1)S(=O)(=O)c1ccc(C(=O)Nc2nnc(C3CC3)o2)cc1 | – | – | – | 14µM | – | –
Cn1c(N=Nc2ccc(N3CCOCC3)cc2)[n+](C)c2ccccc21 | · | 3.98µM[quencher] | 7.94µM | – | 14.1µM | 1µM
O=C(Nc1ccc(F)cc1)c1oc2ccccc2c1NC(=O)C12CC3CC(CC(C3)C1)C2 | · | – | · | · | ? | –
CC(C)(C)C(=O)c1sc2nc(-c3cccs3)cc(C(F)(F)F)c2c1N | – | – | – | 6.31µM | – | ?
Cc1cc(NC(=O)c2oc3c(c2C)-c2[nH]ncc2CC3)ccc1Br | · | – | · | · | – | –
CCNC1=C(Cl)C(=O)c2ccccc2C1=O | – | ? | – | – | – | 18µM
Cc1ccc(NC(=O)Cn2cnc3c(cnn3C(C)(C)C)c2=O)cc1 | -100 | – | – | – | – | –
CCOC(=O)c1c(-c2ccc(C)s2)csc1NC(=O)c1ccco1 | – | – | 7.94µM | – | – | –
CC(C)/C=C1\CC/C(=C\c2ccc(N(C)C)cc2)C1=O | – | – | – | – | – | 2µM
CC(=O)N(C)C1=C(N2CCOCC2)C(=O)c2ccccc2C1=O | ? | – | – | ? | – | ?
COc1ccc(Cl)cc1-n1cc(-c2ccccc2)nc1SCC(=O)Nc1ccc(C)cc1 | · | – | · | · | ? | –
COc1ccc(-c2noc(-c3ccc(NCc4ccc(C)cc4)c([N+](=O)[O-])c3)n2)cc1OC | · | – | · | · | ? | –
CCOC(=O)C1CCC(CN(Cc2cccc(Br)c2)S(=O)(=O)c2ccc(Cl)cc2)CC1 (stereo unspecified) | · | – | · | · | – | –
SMILES | PNC assembly inh | Tau fluor cs | NPSR antagonist | JMJD2E inh | Tau fibril FP | Tau fibril ThT
Cc1ccc(CNC(=O)Cn2nc(C)n3cccc3c2=O)cc1 | · | – | · | · | ? | –
Cc1c(C(=O)Nc2nc3ccccc3[nH]2)oc2ccc(Br)cc12 | – | – | – | ? | – | ?
CC[C@H](CO)NCCN[C@H](CC)CO | -115 | – | – | – | – | –
O=C1/C(=C\c2ccc(O)cc2)SC(=S)N1c1cccnc1 | · | – | – | – | – | ?
Nc1c(C(=O)N/N=C/c2cccnc2)oc2nc(-c3ccco3)cc(-c3ccco3)c12 | · | ? | – | ? | ? | 16µM
COc1cccc(C(=O)Nc2cc(-c3cn4cccnc4n3)ccc2C)c1OC | · | – | · | · | – | –
COc1cc(/C=C/C(=O)c2cccs2)cc(OC)c1OC | · | – | · | ? | – | ?
COc1ccc(N2CCN(C(=O)c3cccc(NC(=O)c4nsc5ccccc45)c3)CC2)cc1 | · | ? | · | · | – | ?
CC(=O)CSc1nc(-c2ccccc2)[nH]c1S(=O)(=O)c1ccc(C)cc1 | · | – | · | · | – | –
CCOCCSc1c(C)cnc2c1c(=O)n(C)c(=O)n2C | · | – | · | · | – | –
Cc1ccccc1-n1c(SCc2c(C)noc2C)nnc1-c1ccncc1 | -83 | – | – | – | – | –
CCS(=O)(=O)c1ncc(Cl)c(C(=O)Nc2c(C(=O)Nc3cccc(C)c3)oc3ccccc23)n1 | · | ? | · | · | – | 4µM
O=C1c2ccccc2S(=O)(=O)N1CC(O)COc1ccc(Br)cc1 (stereo unspecified) | -106 | – | – | – | – | –
Cc1cn(C2OC(COC(=O)c3ccccc3)C(OC(=O)c3ccccc3)C2OC(=O)c2ccccc2)c(=O)[nH]c1=O (stereo unspecified) | -119 | – | – | – | – | –
Cn1c(=O)c2sccc2n2c(CCC(=O)N3CCN(c4cccc(Cl)c4)CC3)nnc12 | · | – | · | · | – | ?
COc1ccc(CNC(=O)c2ccc(N3CCCC3)c(NC(=O)NCc3ccc(C)cc3)c2)cc1 | · | ? | · | · | – | ?
C=CCCC/C=C(/C)C(OCc1ccc(OC)cc1)C(CC/C=C(\C)C(N)=O)OC (stereo unspecified) | · | –[11.6 µM] | · | · | –[11.6 µM] | ?
Cc1ccc(-c2[nH]c3ccccc3c2SCCNC(=O)c2ccc(S(=O)(=O)N3CCOCC3)cc2)cc1 | ? | 3.5µM[quencher] | – | – | – | –
COc1ccc(C(=O)Nc2ccc(N3CCN(c4ccc(OC)cc4)CC3)c(C#N)c2)cc1 | ? | – | 3.16µM | – | – | ?
COc1ccc(C2c3cccn3CCN2S(=O)(=O)c2ccccc2[N+](=O)[O-])cc1OC (stereo unspecified) | · | ? | · | · | – | ?
Cc1ccc(Nc2nc(N)nc(N)c2S(=O)(=O)c2ccccc2)cc1 | · | ? | · | · | ? | –
CC1CCc2nn(CC(=O)Nc3ccccc3Cl)cc2C1 (stereo unspecified) | · | – | · | · | – | –
Oc1ccc(C=Nc2ccc3ncccc3c2)c(O)c1 | – | ? | –[7.67 µM] | 4.47µM | ? | 6.31µM
CCCn1ccc2c(OCC(=O)Nc3cc(C)ccc3C)cccc2c1=O | · | – | · | · | – | –
O=C1CCCN1c1ccc(S(=O)(=O)Oc2cccc(Cl)c2)cc1[N+](=O)[O-] | -106.0 | – | – | – | – | –
CC(C)CCNC(=O)C12CN(Cc3ccccc3)CC1C(c1ccc([N+](=O)[O-])cc1)=NO2 (stereo unspecified) | ? | – | ? | – | – | –
COc1ccccc1OCC(=O)NCC1(N(C)C)CCCCC1 | · | – | · | · | – | –
COc1ccc(CNC(=O)C2CCCCN2S(=O)(=O)c2ccc(F)cc2)cc1 (stereo unspecified) | · | – | · | · | – | –

Screens: PubChem BioAssay, National Center for Advancing Translational Sciences (NCATS)
